Measurements from ChEMBL document CHEMBL2218924, “A broad activity screen in support of a chemogenomic map for kinase signalling research and drug discovery” (Biochem J, 2013).

Legend:
[1] = target: T1, Testis-specific serine/threonine-protein kinase 1 (Homo sapiens) (UniProt Q9BXA7); details: at 1 µM
T1 sequence (whole entry): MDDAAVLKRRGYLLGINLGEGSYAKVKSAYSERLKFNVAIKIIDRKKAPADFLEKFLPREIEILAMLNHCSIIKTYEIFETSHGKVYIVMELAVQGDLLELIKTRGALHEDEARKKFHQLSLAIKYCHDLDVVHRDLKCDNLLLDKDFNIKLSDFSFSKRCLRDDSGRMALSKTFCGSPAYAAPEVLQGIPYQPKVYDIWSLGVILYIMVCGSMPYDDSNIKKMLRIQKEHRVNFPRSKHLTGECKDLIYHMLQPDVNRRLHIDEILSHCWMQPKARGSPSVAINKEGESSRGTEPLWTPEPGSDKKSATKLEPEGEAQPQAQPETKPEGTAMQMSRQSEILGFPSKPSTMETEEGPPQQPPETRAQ

[2] = target: T1, Testis-specific serine/threonine-protein kinase 1 (Homo sapiens); details: at 10 µM
[3] = target: T2, Testis-specific serine/threonine-protein kinase 2 (Homo sapiens) (UniProt Q96PF2); details: at 10 µM
T2 sequence (whole entry): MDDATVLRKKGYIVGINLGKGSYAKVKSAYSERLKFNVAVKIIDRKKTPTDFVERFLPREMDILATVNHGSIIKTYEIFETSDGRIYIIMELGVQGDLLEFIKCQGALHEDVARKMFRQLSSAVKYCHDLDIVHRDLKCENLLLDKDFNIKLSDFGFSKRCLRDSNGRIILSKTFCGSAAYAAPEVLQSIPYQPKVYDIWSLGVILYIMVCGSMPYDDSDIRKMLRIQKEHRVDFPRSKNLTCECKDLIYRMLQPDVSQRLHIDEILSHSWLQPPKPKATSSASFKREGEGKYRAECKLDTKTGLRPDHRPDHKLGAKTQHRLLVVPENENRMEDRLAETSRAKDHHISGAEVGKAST

[4] = target: T3, Tyrosine-protein kinase Tec (Homo sapiens) (UniProt P42680); details: at 1 µM
T3 sequence (whole entry): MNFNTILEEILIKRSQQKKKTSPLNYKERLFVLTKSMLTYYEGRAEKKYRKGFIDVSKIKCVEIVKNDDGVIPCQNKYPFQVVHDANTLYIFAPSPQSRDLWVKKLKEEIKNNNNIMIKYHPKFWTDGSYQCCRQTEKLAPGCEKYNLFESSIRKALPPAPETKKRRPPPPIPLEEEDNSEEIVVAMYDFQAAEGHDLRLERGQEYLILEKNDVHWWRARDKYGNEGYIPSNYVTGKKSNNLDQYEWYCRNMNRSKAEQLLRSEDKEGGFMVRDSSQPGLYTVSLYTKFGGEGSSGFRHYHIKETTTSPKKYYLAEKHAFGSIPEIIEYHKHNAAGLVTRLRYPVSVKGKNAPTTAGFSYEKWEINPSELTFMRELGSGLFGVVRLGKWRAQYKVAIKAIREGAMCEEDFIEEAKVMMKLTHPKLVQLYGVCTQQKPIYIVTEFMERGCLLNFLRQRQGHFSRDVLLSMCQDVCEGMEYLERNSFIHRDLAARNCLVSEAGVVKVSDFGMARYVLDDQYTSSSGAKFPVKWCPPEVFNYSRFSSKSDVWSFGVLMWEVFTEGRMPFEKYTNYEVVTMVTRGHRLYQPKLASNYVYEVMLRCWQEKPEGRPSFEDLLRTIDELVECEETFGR

[5] = target: T3, Tyrosine-protein kinase Tec (Homo sapiens); details: at 10 µM
[6] = target: Angiopoietin-1 receptor (Homo sapiens) (UniProt Q02763); details: at 1 µM
[7] = target: Angiopoietin-1 receptor (Homo sapiens) (UniProt Q02763); details: at 10 µM
[8] = target: High affinity nerve growth factor receptor (Homo sapiens) (UniProt P04629); details: at 1 µM
[9] = target: High affinity nerve growth factor receptor (Homo sapiens) (UniProt P04629); details: at 10 µM
[10] = target: BDNF/NT-3 growth factors receptor (Homo sapiens) (UniProt Q16620); details: at 1 µM
[11] = target: BDNF/NT-3 growth factors receptor (Homo sapiens) (UniProt Q16620); details: at 10 µM
[12] = target: T4, Tyrosine-protein kinase TXK (Homo sapiens) (UniProt P42681); details: at 1 µM
T4 sequence (whole entry): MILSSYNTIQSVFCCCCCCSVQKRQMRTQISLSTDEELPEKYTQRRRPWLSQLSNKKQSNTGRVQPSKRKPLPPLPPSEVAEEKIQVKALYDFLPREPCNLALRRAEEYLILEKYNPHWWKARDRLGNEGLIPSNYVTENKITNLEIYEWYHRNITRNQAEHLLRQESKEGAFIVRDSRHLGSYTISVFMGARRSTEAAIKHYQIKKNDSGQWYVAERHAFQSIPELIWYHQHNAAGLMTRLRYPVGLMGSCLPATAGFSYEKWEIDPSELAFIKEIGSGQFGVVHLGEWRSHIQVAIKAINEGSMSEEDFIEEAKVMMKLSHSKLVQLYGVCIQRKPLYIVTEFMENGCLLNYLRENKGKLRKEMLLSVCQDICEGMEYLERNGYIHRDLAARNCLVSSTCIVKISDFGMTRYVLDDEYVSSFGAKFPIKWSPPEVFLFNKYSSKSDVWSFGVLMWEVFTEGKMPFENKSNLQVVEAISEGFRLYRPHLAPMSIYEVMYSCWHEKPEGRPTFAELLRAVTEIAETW

[13] = target: T4, Tyrosine-protein kinase TXK (Homo sapiens); details: at 10 µM
[14] = target: T5, Serine/threonine-protein kinase ULK2 (Homo sapiens) (UniProt Q8IYT8); details: at 1 µM
T5 sequence (whole entry): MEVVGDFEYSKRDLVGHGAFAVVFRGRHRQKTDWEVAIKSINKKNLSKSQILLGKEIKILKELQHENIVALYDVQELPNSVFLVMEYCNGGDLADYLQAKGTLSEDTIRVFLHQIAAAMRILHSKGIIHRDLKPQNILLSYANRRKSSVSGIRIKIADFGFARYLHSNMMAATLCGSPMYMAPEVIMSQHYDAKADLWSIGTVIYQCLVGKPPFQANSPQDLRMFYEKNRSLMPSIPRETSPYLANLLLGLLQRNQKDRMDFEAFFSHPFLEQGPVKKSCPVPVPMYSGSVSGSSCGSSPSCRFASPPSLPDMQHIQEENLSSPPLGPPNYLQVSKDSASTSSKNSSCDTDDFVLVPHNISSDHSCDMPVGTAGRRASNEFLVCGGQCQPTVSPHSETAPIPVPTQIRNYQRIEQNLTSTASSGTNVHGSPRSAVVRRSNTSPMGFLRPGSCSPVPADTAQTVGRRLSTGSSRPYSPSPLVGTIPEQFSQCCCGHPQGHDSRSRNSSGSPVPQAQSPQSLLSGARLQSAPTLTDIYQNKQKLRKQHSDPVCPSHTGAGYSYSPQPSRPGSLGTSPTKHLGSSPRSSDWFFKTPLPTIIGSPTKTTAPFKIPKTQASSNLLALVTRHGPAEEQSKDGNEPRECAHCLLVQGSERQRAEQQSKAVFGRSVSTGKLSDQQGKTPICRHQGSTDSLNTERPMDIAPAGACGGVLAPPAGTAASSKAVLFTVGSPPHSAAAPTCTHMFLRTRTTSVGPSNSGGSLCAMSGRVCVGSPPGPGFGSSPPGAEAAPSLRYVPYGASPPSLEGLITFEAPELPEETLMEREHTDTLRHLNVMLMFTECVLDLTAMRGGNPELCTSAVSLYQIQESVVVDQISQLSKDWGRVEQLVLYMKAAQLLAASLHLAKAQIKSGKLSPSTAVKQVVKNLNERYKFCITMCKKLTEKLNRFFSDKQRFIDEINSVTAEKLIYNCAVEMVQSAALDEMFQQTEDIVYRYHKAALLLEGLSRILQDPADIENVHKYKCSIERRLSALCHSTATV

[15] = target: T5, Serine/threonine-protein kinase ULK2 (Homo sapiens); details: at 10 µM
[16] = target: T6, Serine/threonine-protein kinase ULK3 (Homo sapiens) (UniProt Q6PHR2); details: at 1 µM
T6 sequence (whole entry): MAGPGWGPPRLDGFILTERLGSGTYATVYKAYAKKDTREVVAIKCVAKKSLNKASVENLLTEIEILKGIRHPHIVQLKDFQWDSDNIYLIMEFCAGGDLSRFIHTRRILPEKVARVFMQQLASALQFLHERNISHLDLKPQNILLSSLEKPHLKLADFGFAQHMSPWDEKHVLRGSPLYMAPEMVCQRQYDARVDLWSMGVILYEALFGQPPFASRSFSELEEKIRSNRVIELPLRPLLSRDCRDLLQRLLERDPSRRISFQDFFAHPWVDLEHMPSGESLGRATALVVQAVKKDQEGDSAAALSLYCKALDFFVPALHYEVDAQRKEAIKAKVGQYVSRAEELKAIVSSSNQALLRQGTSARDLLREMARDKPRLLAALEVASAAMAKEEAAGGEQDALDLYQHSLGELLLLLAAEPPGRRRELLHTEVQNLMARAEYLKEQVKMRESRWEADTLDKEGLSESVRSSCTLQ

[17] = target: T6, Serine/threonine-protein kinase ULK3 (Homo sapiens); details: at 10 µM
[18] = target: Serine/threonine-protein kinase VRK2 (Homo sapiens) (UniProt Q86Y07); details: at 1 µM
[19] = target: Serine/threonine-protein kinase VRK2 (Homo sapiens) (UniProt Q86Y07); details: at 10 µM
[20] = target: Serine/threonine-protein kinase WNK2 (Homo sapiens) (UniProt Q9Y3S1); details: at 1 µM;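 note: residual WNK2 kinase activity expressed as percent of uninhibited control, assayed in MOPS buffer at pH 7.0 containing EDTA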
Chain of Serine/threonine-protein kinase WNK2 (Homo sapiens) (Q9Y3S1 whole entry): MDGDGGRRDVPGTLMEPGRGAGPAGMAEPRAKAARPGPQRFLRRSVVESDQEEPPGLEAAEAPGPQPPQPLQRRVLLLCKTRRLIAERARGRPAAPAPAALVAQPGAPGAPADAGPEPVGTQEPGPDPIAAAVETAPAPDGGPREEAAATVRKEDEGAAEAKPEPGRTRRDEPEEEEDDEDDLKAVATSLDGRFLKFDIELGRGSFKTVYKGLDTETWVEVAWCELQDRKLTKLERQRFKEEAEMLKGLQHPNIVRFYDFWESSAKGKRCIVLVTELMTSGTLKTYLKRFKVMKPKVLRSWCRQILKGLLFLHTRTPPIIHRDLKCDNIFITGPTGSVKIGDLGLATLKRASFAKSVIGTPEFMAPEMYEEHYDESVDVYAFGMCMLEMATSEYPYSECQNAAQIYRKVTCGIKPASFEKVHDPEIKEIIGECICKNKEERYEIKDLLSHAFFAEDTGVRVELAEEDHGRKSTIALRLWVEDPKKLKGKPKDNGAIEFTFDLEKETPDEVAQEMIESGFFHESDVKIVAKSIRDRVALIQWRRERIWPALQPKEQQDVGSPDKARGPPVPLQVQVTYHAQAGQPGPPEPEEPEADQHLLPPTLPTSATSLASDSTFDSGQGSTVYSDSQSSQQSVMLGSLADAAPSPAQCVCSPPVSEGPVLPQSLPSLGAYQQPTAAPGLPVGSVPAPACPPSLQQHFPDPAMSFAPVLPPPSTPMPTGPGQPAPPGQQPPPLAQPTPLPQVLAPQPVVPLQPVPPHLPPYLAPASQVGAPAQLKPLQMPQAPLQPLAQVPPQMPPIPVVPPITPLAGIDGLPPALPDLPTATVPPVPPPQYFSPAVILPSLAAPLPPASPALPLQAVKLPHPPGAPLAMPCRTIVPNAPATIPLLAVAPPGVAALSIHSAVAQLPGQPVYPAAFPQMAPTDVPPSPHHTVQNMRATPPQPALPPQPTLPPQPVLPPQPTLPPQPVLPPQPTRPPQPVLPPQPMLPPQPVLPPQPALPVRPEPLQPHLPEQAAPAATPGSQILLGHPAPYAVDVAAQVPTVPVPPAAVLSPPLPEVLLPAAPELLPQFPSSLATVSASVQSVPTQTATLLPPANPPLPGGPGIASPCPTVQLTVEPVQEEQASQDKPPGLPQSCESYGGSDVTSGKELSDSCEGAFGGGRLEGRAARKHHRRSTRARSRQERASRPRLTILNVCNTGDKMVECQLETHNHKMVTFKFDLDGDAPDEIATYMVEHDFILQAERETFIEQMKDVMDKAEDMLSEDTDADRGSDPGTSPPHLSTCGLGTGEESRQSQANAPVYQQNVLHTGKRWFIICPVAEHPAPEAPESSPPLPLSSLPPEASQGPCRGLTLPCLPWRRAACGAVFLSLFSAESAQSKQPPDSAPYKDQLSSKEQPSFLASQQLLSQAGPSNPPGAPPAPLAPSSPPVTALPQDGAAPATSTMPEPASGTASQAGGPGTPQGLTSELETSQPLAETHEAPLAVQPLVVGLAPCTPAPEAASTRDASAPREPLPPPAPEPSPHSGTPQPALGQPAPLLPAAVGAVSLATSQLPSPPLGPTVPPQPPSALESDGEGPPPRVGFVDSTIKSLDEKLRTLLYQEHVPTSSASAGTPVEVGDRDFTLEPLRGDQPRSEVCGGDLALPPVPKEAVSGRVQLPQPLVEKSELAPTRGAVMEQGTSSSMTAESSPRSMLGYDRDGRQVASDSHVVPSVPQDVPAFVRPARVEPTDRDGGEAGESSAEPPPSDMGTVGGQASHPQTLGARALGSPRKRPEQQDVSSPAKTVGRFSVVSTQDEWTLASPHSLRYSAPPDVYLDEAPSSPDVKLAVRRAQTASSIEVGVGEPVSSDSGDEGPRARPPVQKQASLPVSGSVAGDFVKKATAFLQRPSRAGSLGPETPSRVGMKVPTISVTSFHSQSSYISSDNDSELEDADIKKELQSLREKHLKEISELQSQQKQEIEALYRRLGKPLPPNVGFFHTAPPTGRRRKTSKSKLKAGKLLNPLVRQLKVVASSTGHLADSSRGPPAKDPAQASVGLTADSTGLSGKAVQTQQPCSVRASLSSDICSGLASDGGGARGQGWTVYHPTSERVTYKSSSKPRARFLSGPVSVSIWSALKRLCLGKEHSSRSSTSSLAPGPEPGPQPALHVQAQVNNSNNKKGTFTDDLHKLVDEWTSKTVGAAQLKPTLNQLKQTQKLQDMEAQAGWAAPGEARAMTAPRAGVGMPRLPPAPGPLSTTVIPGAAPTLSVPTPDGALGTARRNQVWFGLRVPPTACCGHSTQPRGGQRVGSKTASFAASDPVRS

Chain of Serine/threonine-protein kinase VRK2 (Homo sapiens) (Q86Y07 whole entry): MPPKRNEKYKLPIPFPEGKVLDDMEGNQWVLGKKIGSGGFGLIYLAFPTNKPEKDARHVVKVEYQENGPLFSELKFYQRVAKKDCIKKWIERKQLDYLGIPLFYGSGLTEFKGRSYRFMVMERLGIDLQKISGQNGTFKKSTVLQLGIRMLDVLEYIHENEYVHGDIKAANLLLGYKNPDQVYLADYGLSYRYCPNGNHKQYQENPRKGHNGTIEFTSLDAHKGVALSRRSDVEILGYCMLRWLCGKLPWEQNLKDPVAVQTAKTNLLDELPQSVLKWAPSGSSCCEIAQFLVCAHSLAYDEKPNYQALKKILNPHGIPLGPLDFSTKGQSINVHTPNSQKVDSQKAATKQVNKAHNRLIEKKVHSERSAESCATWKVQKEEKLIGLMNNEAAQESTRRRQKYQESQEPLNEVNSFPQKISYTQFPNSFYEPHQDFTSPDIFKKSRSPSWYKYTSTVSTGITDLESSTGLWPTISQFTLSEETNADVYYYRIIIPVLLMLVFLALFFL
Chain of High affinity nerve growth factor receptor (Homo sapiens) (P04629 33-796 limits assumed): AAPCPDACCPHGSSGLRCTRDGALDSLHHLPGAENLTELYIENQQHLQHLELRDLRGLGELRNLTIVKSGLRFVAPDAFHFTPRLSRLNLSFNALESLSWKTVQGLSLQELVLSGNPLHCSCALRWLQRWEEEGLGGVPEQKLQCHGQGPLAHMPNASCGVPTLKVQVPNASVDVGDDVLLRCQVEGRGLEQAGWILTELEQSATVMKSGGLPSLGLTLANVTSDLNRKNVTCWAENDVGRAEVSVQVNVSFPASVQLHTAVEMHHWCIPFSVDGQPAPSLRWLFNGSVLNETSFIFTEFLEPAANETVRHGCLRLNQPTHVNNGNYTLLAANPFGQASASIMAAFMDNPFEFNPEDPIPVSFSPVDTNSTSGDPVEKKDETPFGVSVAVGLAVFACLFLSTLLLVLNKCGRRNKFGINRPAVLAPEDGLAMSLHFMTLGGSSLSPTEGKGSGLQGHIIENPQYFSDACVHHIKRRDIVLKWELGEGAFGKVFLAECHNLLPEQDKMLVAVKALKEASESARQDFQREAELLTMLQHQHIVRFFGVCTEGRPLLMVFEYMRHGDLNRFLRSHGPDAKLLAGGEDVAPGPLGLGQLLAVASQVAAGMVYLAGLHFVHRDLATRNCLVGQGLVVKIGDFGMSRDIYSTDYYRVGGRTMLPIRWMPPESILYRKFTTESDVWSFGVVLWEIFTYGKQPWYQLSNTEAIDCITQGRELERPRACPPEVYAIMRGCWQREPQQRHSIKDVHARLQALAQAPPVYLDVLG
Chain of BDNF/NT-3 growth factors receptor (Homo sapiens) (Q16620 32-822 limits assumed): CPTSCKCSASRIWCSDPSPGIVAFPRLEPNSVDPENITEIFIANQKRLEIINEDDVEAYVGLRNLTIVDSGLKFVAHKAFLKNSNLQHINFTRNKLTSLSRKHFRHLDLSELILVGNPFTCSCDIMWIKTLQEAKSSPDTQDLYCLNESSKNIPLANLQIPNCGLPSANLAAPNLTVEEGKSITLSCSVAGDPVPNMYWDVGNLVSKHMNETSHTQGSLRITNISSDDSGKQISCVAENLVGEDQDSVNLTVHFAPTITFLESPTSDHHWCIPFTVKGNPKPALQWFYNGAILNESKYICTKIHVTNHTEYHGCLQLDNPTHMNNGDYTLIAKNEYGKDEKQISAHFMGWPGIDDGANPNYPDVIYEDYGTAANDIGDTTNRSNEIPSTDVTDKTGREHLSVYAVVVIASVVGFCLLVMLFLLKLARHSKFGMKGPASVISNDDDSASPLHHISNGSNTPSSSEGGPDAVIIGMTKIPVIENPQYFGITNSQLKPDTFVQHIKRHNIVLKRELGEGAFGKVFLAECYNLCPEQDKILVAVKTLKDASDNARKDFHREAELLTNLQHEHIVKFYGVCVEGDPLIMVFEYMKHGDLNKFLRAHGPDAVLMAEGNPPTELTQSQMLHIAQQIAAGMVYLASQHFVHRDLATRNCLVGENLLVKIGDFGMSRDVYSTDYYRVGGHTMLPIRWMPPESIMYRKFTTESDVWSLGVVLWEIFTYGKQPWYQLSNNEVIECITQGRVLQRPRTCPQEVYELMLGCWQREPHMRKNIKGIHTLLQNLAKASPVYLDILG

SMILES | residual activity [1] | residual activity [2] | residual activity [3] | residual activity [4] | residual activity [5] | residual activity [6] | residual activity [7] | residual activity [8] | residual activity [9] | residual activity [10] | residual activity [11] | residual activity [12] | residual activity [13] | residual activity [14] | residual activity [15] | residual activity [16] | residual activity [17] | residual activity [18] | residual activity [19] | residual activity [20]
NC(=O)c1ccc2[nH]c(-c3ccc(Oc4ccc(Cl)cc4)cc3)nc2c1 | 101% | 80% | 95% | 106% | 92% | 109% | 131% | 78% | 54% | 103% | 101% | 96% | 92% | 97% | 93% | 90% | 87% | 88% (inactive) | 82% | 90% (inactive)
O=[N+]([O-])c1ccc(-c2nc(-c3ccc(F)cc3)c(-c3ccncc3)[nH]2)cc1 | 97% | 85% | 94% | 98% | 70% | 98% | 86% | 96% | 90% | 98% | 107% | 61% | 66% | 112% | 106% | 103% | 103% |  | 93% | 102% (inactive)
COc1cc2ncnc(Nc3ccc(NC(=O)c4ccccc4)cc3)c2cc1OC | 109% | 92% | 96% | 97% | 82% |  | 65% | 73% | 20% | 54% | 21% | 95% | 82% | 108% | 104% | 99% | 69% | 110% (inactive) | 55% | 52% (inactive)
Cn1nc2c3c(cccc31)C(=O)c1ccccc1-2 | 100% | 79% | 76% | 90% | 69% | 104% | 79% | 46% | 9% |  | 66% | 82% | 61% |  | 104% | 89% | 84% | 92% (inactive) | 77% | 93% (inactive)
